Experimental data: PubChem BioAssay (Tox21)
Records with an inconclusive call do not appear. Values without a mark were called inactive. Calls of active or inactive are those of the source. The call rests on the fitted dose curve; in most records, active means well fitted curve in the direction sought with a large enough effect in the repeat runs; inconclusive means weak or mixed curves; inactive means no such curve, though single readings can be large; an effect the other way counts as inactive or inconclusive.

test system: not listed separately; assay: qHTS assay to identify aromatase inhibitors - cell viability counter screen (AID 743084); settings: MCF-7 aro ERE viability, CellTiter-Fluor, 24 h; series mostly up to 70.3 µM; activity change, negative = cytotoxicity: at the top concentration;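 further: cells stimulated with testosterone during compound exposure; nearly all actives have a fitted effect of over 55% in size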
On the % scale 0 is the no-effect control and ±100 the full control effect; potency means the concentration at half of the fitted maximal effect.

Compound | activity change, negative = cytotoxicity | Potency
c1ccc2c(c1)[nH]c1cnccc12 | 5.53% | 
CC(C)(C)c1cc([N+](=O)[O-])cc(C(C)(C)C)c1O |  | 21.7 µM (active)
O=c1[nH]c2ccccc2n1C1CCN(CCCC(c2ccc(F)cc2)c2ccc(F)cc2)CC1 |  | 54.5 µM (active)
CC(C)(C)OO | -2.92% | 
BrCBr | -25.6% [at 95 µM] | 
COc1ccc(/C(=C/C(=O)N2CCOCC2)c2ccc(Cl)cc2)cc1OC | -2.57% | 
BrC(Br)Br | -1.02% | 
N#CNC#N | 0.576% [at 95 µM] | 
COc1cc(N)c(Cl)cc1C(=O)NC1CN2CCC1CC2 (stereo unspecified) | 8.43% | 
ClC(Cl)=C(c1ccc(Cl)cc1)c1ccc(Cl)cc1 | 19.9% [at 95 µM] | 
CC(C)OC(=S)S | -6.99% | 
CCN | 10.8% [at 95 µM] | 
Fc1cccc(Cl)c1CCl | -2.37% | 
CCCCCCCCCCCCCN1CC(C)OC(C)C1 (stereo unspecified) | -0.903% | 
CC(C)CCCCCOC(=O)c1ccccc1C(=O)OCCCCCC(C)C | 4.22% | 
O=[N+]([O-])c1ccc(Oc2ccc(C(F)(F)F)cc2[N+](=O)[O-])cc1 | 15% | 
CC(=O)Nc1ccc2c(c1)Cc1ccccc1-2 | 24.1% [at 95 µM] | 
CC(C)OS(C)(=O)=O | 8.99% [at 95 µM] | 
CCOC(=O)OC1=C(c2cc(C)ccc2C)C(=O)NC12CCC(OC)CC2 (stereo unspecified) | -1.22% | 

Compound | activity change, negative = cytotoxicity | Potency
FC(F)(F)c1cccc(C2=CCN(CCc3ccc4ccccc4c3)CC2)c1 | 16.2% | 
O=C1NCN(c2ccccc2)C12CCN(CC1COc3ccccc3O1)CC2 (stereo unspecified) | 3.85% | 
COc1cccc(C(=O)CCN[C@@H](C)[C@H](O)c2ccccc2)c1 | -13.7% | 
CCCCN(CCCC)C(=S)[S-].CCCCN(CCCC)C(=S)[S-].[Zn+2] | -1.93% | 
C[C@]12CC[C@H]3[C@@H](CCC4=CC(=O)CC[C@@]43C)[C@@H]1CC[C@@H]2O | 5.55% | 
Clc1ccc(C(c2ccc(Cl)cc2)C(Cl)(Cl)Cl)cc1 |  | inactive
NNC(=O)c1ccccc1 | -21.7% [at 95 µM] | 
Clc1ccc(CSC(Cn2ccnc2)c2ccc(Cl)cc2Cl)cc1 (stereo unspecified) | 4.51% [at 32.5 µM] | 
ClC(Cl)=C(Cl)Cl | -4.72% | 
CC(=O)O[C@H]1CC[C@@]2(C)C(=CC[C@@H]3[C@@H]2CC[C@]2(C)C(=O)CC[C@@H]32)C1 | -17.4% [at 32.5 µM] | 
ClC1=C(Cl)C2(Cl)C3C(Cl)C=CC3C1(Cl)C2(Cl)Cl (stereo unspecified) | -6.68% [at 95 µM] | 
C[C@]12CC[C@@H]3c4ccc(OC(=O)N(CCCl)CCCl)cc4CC[C@H]3[C@@H]1CC[C@@H]2O | 9.29% | 
CC(C)CC(C)N (stereo unspecified) | 21.6% | 
N#CCCSCCC#N | 3.86% | 
C[C@H]1CC[C@@H]2[C@@H](C)[C@H]3[C@H](C[C@H]4[C@@H]5CC=C6CC(O[C@@H]7O[C@H](CO)[C@H](O)[C@H](O[C@@H]8O[C@H](CO)[C@@H](O)[C@H](O)[C@H]8O)[C@H]7O[C@H]7O[C@@H](C)[C@H](O)[C@@H](O)[C@H]7O)CC[C@]6(C)[C@H]5CC[C@]34C)N2C1 (stereo partly specified) |  | 19.9 µM (active)
Clc1ccc(C(Cl)(Cl)Cl)c(Cl)c1 | -12% [at 95 µM] | 
CCOC(=O)CC(=O)CCl |  | 30.6 µM (active)
CN(C)CCc1c[nH]c2ccc(O)cc12 | 1.05% | 
CC(C)OC(=O)C(O)(c1ccc(Cl)cc1)c1ccc(Cl)cc1 | -21% | 

biological target: Aryl hydrocarbon receptor (Homo sapiens) (UniProt P35869); assay: qHTS assay to identify small molecule that activate the aryl hydrocarbon receptor (AhR) signaling pathway (AID 743085); settings: HepG2 AhR-luc (HG2L7.5c1), luciferase, 24 h; series mostly up to 70.3 µM; activation: at the top concentration; further: nearly all actives have a fitted effect of over 15% in size;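 on activation: HG2L7.5c1 human HepG2 liver cells with stably integrated DRE-driven firefly reporter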
Sequence (P35869 whole entry, looked up): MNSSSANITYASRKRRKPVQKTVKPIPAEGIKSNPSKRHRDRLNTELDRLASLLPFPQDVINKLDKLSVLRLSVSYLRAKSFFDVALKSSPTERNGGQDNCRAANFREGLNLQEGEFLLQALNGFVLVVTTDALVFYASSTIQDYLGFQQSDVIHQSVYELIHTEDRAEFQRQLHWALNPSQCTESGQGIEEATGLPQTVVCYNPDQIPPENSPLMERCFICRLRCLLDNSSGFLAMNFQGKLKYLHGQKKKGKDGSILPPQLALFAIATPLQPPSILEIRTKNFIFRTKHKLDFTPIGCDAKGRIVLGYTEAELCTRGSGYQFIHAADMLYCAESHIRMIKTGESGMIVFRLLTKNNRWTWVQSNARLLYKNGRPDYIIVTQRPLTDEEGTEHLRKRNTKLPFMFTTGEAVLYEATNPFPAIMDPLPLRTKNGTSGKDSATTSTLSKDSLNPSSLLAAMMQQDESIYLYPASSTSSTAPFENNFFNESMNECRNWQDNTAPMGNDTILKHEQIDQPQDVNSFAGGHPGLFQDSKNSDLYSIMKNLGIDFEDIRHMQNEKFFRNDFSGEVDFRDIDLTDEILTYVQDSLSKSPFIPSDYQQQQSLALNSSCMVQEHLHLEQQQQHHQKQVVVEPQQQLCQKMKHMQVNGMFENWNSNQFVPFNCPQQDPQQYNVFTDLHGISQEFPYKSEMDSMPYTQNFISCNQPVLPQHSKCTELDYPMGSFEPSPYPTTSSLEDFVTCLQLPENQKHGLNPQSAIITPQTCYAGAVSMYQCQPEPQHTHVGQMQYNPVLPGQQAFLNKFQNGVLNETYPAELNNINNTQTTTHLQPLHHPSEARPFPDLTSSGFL
Outline: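 Compounds were tested in HepG2 hepatocellular carcinoma cells harbouring a stably integrated luciferase gene under control of 20 DREs. Increased reporter signal after 24 h treatment at 37C was taken as AhR activation.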

Compound | Potency | activation
c1ccc2c(c1)[nH]c1cnccc12 | 54.5 µM (active) | 
CC(C)(C)c1cc([N+](=O)[O-])cc(C(C)(C)C)c1O |  | -0.675%
O=c1[nH]c2ccccc2n1C1CCN(CCCC(c2ccc(F)cc2)c2ccc(F)cc2)CC1 | inactive | 
CC(C)(C)OO |  | 5.99%
BrCBr |  | -0.857% [at 95 µM]
COc1ccc(/C(=C/C(=O)N2CCOCC2)c2ccc(Cl)cc2)cc1OC |  | -0.843%
BrC(Br)Br |  | -2.04%
N#CNC#N |  | 0.333% [at 95 µM]
COc1cc(N)c(Cl)cc1C(=O)NC1CN2CCC1CC2 (stereo unspecified) |  | -0.535%
ClC(Cl)=C(c1ccc(Cl)cc1)c1ccc(Cl)cc1 | inactive | 
CC(C)OC(=S)S |  | -0.362%
CCN |  | -0.0002% [at 95 µM]
Fc1cccc(Cl)c1CCl |  | 3.18%
CCCCCCCCCCCCCN1CC(C)OC(C)C1 (stereo unspecified) |  | -0.586%
CC(C)CCCCCOC(=O)c1ccccc1C(=O)OCCCCCC(C)C |  | -0.968%
O=[N+]([O-])c1ccc(Oc2ccc(C(F)(F)F)cc2[N+](=O)[O-])cc1 | 30.6 µM (active) | 
CC(=O)Nc1ccc2c(c1)Cc1ccccc1-2 | 55.3 µM (active) | 
CC(C)OS(C)(=O)=O |  | 0.211% [at 95 µM]
CCOC(=O)OC1=C(c2cc(C)ccc2C)C(=O)NC12CCC(OC)CC2 (stereo unspecified) |  | -0.81%

Compound | Potency | activation
FC(F)(F)c1cccc(C2=CCN(CCc3ccc4ccccc4c3)CC2)c1 |  | -0.768%
O=C1NCN(c2ccccc2)C12CCN(CC1COc3ccccc3O1)CC2 (stereo unspecified) |  | 4.44%
COc1cccc(C(=O)CCN[C@@H](C)[C@H](O)c2ccccc2)c1 |  | 3.16%
CCCCN(CCCC)C(=S)[S-].CCCCN(CCCC)C(=S)[S-].[Zn+2] | inactive | 
C[C@]12CC[C@H]3[C@@H](CCC4=CC(=O)CC[C@@]43C)[C@@H]1CC[C@@H]2O |  | -2.15%
Clc1ccc(C(c2ccc(Cl)cc2)C(Cl)(Cl)Cl)cc1 | inactive | 
NNC(=O)c1ccccc1 | 15.8 µM (active) | 
Clc1ccc(CSC(Cn2ccnc2)c2ccc(Cl)cc2Cl)cc1 (stereo unspecified) |  | 0.76% [at 32.5 µM]
ClC(Cl)=C(Cl)Cl |  | -2.19%
CC(=O)O[C@H]1CC[C@@]2(C)C(=CC[C@@H]3[C@@H]2CC[C@]2(C)C(=O)CC[C@@H]32)C1 | inactive | 
ClC1=C(Cl)C2(Cl)C3C(Cl)C=CC3C1(Cl)C2(Cl)Cl (stereo unspecified) | inactive | 
C[C@]12CC[C@@H]3c4ccc(OC(=O)N(CCCl)CCCl)cc4CC[C@H]3[C@@H]1CC[C@@H]2O |  | 0.627%
CC(C)CC(C)N (stereo unspecified) |  | -1.92%
N#CCCSCCC#N |  | -0.141%
C[C@H]1CC[C@@H]2[C@@H](C)[C@H]3[C@H](C[C@H]4[C@@H]5CC=C6CC(O[C@@H]7O[C@H](CO)[C@H](O)[C@H](O[C@@H]8O[C@H](CO)[C@@H](O)[C@H](O)[C@H]8O)[C@H]7O[C@H]7O[C@@H](C)[C@H](O)[C@@H](O)[C@H]7O)CC[C@]6(C)[C@H]5CC[C@]34C)N2C1 (stereo partly specified) | inactive | 
Clc1ccc(C(Cl)(Cl)Cl)c(Cl)c1 |  | -0.836% [at 95 µM]
CCOC(=O)CC(=O)CCl |  | -0.468%
CN(C)CCc1c[nH]c2ccc(O)cc12 |  | 1.48%
CC(C)OC(=O)C(O)(c1ccc(Cl)cc1)c1ccc(Cl)cc1 |  | -0.459%
